Measurements from PubChem BioAssay (NCATS).
Records with an inconclusive call do not appear. Calls of active or inactive are those of the source. Calls follow the shape of the dose curve; as a rule, active = well fitted curve in the direction sought with a large enough effect; inconclusive = small, poorly fitted or top-dose-only effect, or another doubt; inactive = no such curve, though single readings can be large; an effect the other way counts as inactive or inconclusive.

Key:
[1] = target: Glutathione peroxidase 1 (Homo sapiens) (UniProt P07203); test: Primary qHTS Assay for Inhibitors of Recombinant Selenoprotein Glutathione Peroxidase 1 (GPX1) (AID 1845191); also: nearly all actives have a fitted effect of over 65% in size; as to activity, negative = inhibition: % is scaled to controls: 0 for no effect and ±100 for the full control effect
How it was run: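 Recombinant GPX1 (10 nM final) was preincubated with compound for 30 min at room temperature, then reacted with 1 mM GSH, 0.5 mM CHP, 0.5 mM NADPH and 100 nM glutathione reductase; NADPH fluorescence (340/450 nm) was read at 0 and 15 min.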

[2] = target: Phospholipid hydroperoxide glutathione peroxidase GPX4 (Homo sapiens) (UniProt P36969); test: Primary qHTS Assay for Inhibitors of Recombinant Selenoprotein Glutathione Peroxidase 4 (GPX4) (AID 1845192); also: nearly all actives have a fitted effect of over 65% in size; as to activity change, negative = inhibition: series mostly up to about 50 µM; % is scaled to controls: 0 for no effect and ±100 for the full control effect
How it was run: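 GR-coupled readout: 100 nM GR, 1 mM GSH, 0.5 mM NADPH; NADPH fluorescence (ex 340/em 450 nm) read at t=0 and after 15 min RT. GPX4 200 nM, preincubated 30 min with compound; substrate 0.5 mM CHP.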

[3] = target: Luciferin 4-monooxygenase (Photinus pyralis) (UniProt P08659); test: Primary firefly luciferase (FLuc) qHTS assay for identification of artifact compounds. (AID 1845220); also: nearly all actives have a fitted effect of over 60% in size;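 as to activity change, negative = inhibition: series mostly up to about 54 µM; plate controls were DMSO vehicle for no effect and no enzyme for full effect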
How it was run: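 In this counter-screen for luciferase artifacts, test compounds met substrate (10 uM each luciferin and ATP) before 10 nM enzyme started the reaction. Light output was measured 5 min later.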

[4] = Primary fluorescence-based thiol-reactive (MSTI) qHTS assay for identification of artifact compounds. (AID 1845221); also: nearly all actives have a fitted effect of over 65% in size; also: potency is read from the fitted curve at half-maximal effect;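 as to activity change, negative = thiol reactive: series mostly up to about 54 µM; thiol-reactive compounds lower the probe fluorescence signal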
How it was run: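 In PBS pH 7.4 with 2% DMSO, each compound met 4 uM MSTI for one hour at ambient temperature, shielded from light, before fluorescence detection.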

[5] = test system: Nanoluciferase (engineered Oplophorus gracilirostris luciferase); test: Primary Nanoluciferase (NLuc) qHTS assay for identification of artifact compounds. (AID 1845222);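 also: NLuc secreted into diluted conditioned medium of S16 cells; series mostly up to about 54 µM; 0% = DMSO and -100% = no enzyme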
How it was run: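 Using secreted nanoluciferase in S16 culture medium (0.22 um filtered, 1:55 dilution), compounds were preincubated 15 min at RT. Signal was generated with Nano-Glo reagent (1:100) over 5 min.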

Phospholipid hydroperoxide glutathione peroxidase GPX4 (Homo sapiens), sequence (P36969 whole entry, looked up): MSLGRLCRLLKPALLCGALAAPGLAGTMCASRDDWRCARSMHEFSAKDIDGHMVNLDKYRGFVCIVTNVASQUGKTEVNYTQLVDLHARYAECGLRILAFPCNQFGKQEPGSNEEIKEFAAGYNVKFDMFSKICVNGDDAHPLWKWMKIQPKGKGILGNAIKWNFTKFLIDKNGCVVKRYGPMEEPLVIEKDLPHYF
Glutathione peroxidase 1 (Homo sapiens), sequence (P07203 whole entry, looked up): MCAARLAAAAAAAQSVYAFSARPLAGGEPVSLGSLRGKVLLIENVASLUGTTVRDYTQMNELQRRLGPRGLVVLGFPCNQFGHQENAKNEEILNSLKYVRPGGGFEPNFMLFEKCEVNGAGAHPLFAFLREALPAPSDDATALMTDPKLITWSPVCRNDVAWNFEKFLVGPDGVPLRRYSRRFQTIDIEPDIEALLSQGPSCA

FC(F)(F)c1nnc2c(Sc3ccccc3)nc3ccc(Cl)cc3n12
inactive: Potency [1] | Potency [2] | Potency [3] | Potency [4] | Potency [5]

CC(=O)NCC1CN(c2ccc(-c3ccc(CNCc4cn[nH]n4)cc3)c(F)c2)C(=O)O1 (stereo not given)
inactive: Potency [1] | Potency [2] | Potency [3] | Potency [4] | Potency [5]

O=C(O)c1ccnc2cc(C(OCC3CCC(F)(F)CC3)c3ccccc3Cl)[nH]c12 (stereo not given)
inactive: Potency [1] | Potency [2] | Potency [3] | Potency [4] | Potency [5]

CC1(C)[C@@H]2CC=C(CO[C@@H]3O[C@H](CO[C@@H]4OC[C@H](O)[C@H](O)[C@H]4O)[C@@H](O)[C@H](O)[C@H]3O)[C@H]1C2
inactive: Potency [1] | Potency [2] | Potency [3] | Potency [4] | Potency [5]

CC(=O)OC/C(=C/C(=O)O)CC[C@@H]1C(C)=CC(=O)[C@@H]2C(C)(C)CCC[C@@]12C
inactive: Potency [1] | Potency [2] | Potency [3] | Potency [4] | Potency [5]

C[C@H]1[C@H](C)CC[C@]2(C(=O)O)CC[C@]3(C(=O)O)C(=CCC4[C@@]5(C)CC[C@H](O[C@@H]6O[C@@H](C)[C@H](O)[C@@H](O)[C@H]6O)C(C)(C)C5CC[C@]43C)[C@H]12 (stereo not given in full)
inactive: Potency [1] | Potency [2] | Potency [3] | Potency [4] | Potency [5]

COc1ccc(-n2c(=O)[nH]c3cc(C(=O)NCc4ccc(Cl)cc4)sc3c2=O)nc1OC
inactive: Potency [1] | Potency [2] | Potency [3] | Potency [4] | Potency [5]

O=C(O)CCc1c(C(=O)O)[nH]c2cc(Cl)cc(Cl)c12
inactive: Potency [1] | Potency [2] | Potency [3] | Potency [4] | Potency [5]

COC(=O)[C@H](Cc1cccc(C(=N)N)c1)[C@@H](C)NC(=O)c1ccc(-c2cc[n+]([O-])cc2)cc1
inactive: Potency [1] | Potency [2] | Potency [3] | Potency [4] | Potency [5]

C=C(C)C1Cc2c(ccc3c2OCC(c2ccc(O)cc2O)C3)O1 (stereo not given)
inactive: Potency [1] | Potency [2] | Potency [3] | Potency [4] | Potency [5]

CC1(C)CC[C@]2(C(=O)O)CC[C@]3(C)C(=CCC4[C@@]5(C)C[C@@H](O)[C@H](O)[C@](C)(CO)C5CC[C@]43C)[C@@H]2[C@@H]1O (stereo not given in full)
inactive: Potency [1] | Potency [2] | Potency [3] | Potency [4] | Potency [5]

O=C(/C=C/c1ccc(O)cc1)O[C@H]1[C@H](OC2CCCCC2O)O[C@H](CO)[C@@H](O)[C@@H]1O (stereo not given in full)
inactive: Potency [1] | Potency [2] | Potency [3] | Potency [5]
active: Potency [4] 4.12 µM

CN(C)CC(c1ccc(O)cc1)C1(O)CCCCC1 (stereo not given)
inactive: Potency [1] | Potency [2] | Potency [3] | Potency [4] | Potency [5]

COc1ccc(CCc2nc3cc(-c4c(C)noc4C)ccc3n2C[C@H](C)N2CCOCC2)cc1Cl
inactive: Potency [1] | Potency [2] | Potency [3] | Potency [4] | Potency [5]

O=C(OC[C@H]1O[C@@H](Oc2ccccc2CO)[C@H](O)[C@@H](O)[C@@H]1O)c1ccccc1
inactive: Potency [1] | Potency [2] | Potency [3] | Potency [5]
active: Potency [4] 10.4 µM

COc1cc(C2Oc3c(OC)cc(CCCO)cc3C2CO)ccc1O (stereo not given)
active: Potency [4] 13.1 µM
inactive: Potency [1] | Potency [2] | Potency [3] | Potency [5]

C=C1CC2C3(C)C=CC(=O)OC(C)(C)C3CC(OC(C)=O)C2(C)C2C(=O)OC(C)C(=O)C12C (stereo not given)
inactive: Potency [1] | Potency [2] | Potency [3] | Potency [4] | Potency [5]

COc1cc(C(C)=O)ccc1O[C@@H]1O[C@H](CO)[C@@H](O)[C@H](O)[C@H]1O
inactive: Potency [1] | Potency [2] | Potency [3] | Potency [4] | Potency [5]

CC(=O)OCC1OC(OC2COC(OC3COC(OC4C(OC5C(CO)OC(OC6CCC7(C)C(CCC8(C)C7CC=C7C9CC(C)(C)CCC9(C(=O)OC9OC(CO)C(O)C(O)C9OC9OCC(OC%10OCC(O)(CO)C%10O)C(O)C9O)C(O)CC78C)C6(C)C)C(O)C5O)OCC(O)C4O)C(O)C3O)C(O)C2O)C(OC(=O)/C=C/c2ccccc2)C(O)C1OC(C)=O (stereo not given)
inactive: Potency [1] | Potency [2] | activity change, negative = inhibition [3] 4.52% [at 6.45 µM] | activity change, negative = thiol reactive [4] 153% [at 6.41 µM] | activity, negative = inhibition [5] 4.35% [at 6.45 µM]

CCCN1CCC[C@@H](c2cccc(S(C)(=O)=O)c2)C1
inactive: Potency [1] | Potency [2] | Potency [3] | Potency [4] | Potency [5]

OC[C@H]1O[C@@H](OCCc2ccccc2)[C@H](O[C@@H]2OC[C@@H](O)[C@H](O)[C@H]2O)[C@@H](O)[C@@H]1O
inactive: Potency [1] | Potency [2] | Potency [3] | Potency [5]
active: Potency [4] 4.12 µM

O=C(/C=C/c1ccc(O)cc1)OC[C@@]1(O)C=C[C@@H]2C(C(=O)O)=CO[C@@H](O[C@@H]3O[C@H](CO)[C@@H](O)[C@H](O)[C@H]3O)[C@@H]21
inactive: Potency [1] | Potency [2] | Potency [3] | Potency [5]
active: Potency [4] 5.19 µM

O=C(O)CCc1cc2ccoc2cc1O[C@@H]1O[C@H](CO)[C@@H](O)[C@H](O)[C@H]1O
inactive: Potency [1] | Potency [2] | Potency [3] | Potency [4] | Potency [5]

CC(C)[C@](O)(c1ccc2cc(OC(F)F)c(OC(F)F)cc2c1)c1cn[nH]n1
inactive: Potency [1] | Potency [2] | Potency [3] | Potency [4] | Potency [5]

COC(=O)C1=CO[C@@H](O[C@@H]2O[C@H](CO)[C@@H](O)[C@H](O)[C@H]2O)[C@@H]2C(CO)=CC[C@H]12
inactive: Potency [1] | Potency [2] | Potency [3] | Potency [4] | Potency [5]

CC(C)=CC[C@H]1O[C@]2(O)C([C@H]3CCC4[C@@]5(C)CC[C@H](O[C@@H]6O[C@H](CO)[C@H](O)[C@H](O[C@@H]7O[C@H](CO)[C@@H](O)[C@H](O)[C@H]7O)[C@H]6O[C@@H]6O[C@@H](C)[C@H](O)[C@@H](O)[C@H]6O)C(C)(C)C5CC[C@@]4(C)[C@]3(C)[C@H]2O)[C@@]1(C)O (stereo not given in full)
inactive: Potency [1] | Potency [2] | activity change, negative = inhibition [3] 0.583% [at 11.6 µM] | activity change, negative = thiol reactive [4] 12.2% [at 11.5 µM] | activity, negative = inhibition [5] -2.88% [at 11.6 µM]

CC(=O)O[C@@H]1C(=O)C(C)=C(CCC(C)CC(=O)O)[C@@]2(C)CCCC(C)(C)C12 (stereo not given in full)
inactive: Potency [1] | Potency [2] | Potency [3] | Potency [4] | Potency [5]

COC(=O)c1ccccc1O[C@@H]1O[C@H](CO[C@@H]2OC[C@@H](O)[C@H](O)[C@H]2O)[C@@H](O)[C@H](O)[C@H]1O
inactive: Potency [1] | Potency [2] | Potency [3] | Potency [5]
active: Potency [4] 5.19 µM

CC(C)=CCC[C@](C)(O[C@@H]1O[C@H](CO[C@@H]2O[C@@H](CO)[C@H](O)[C@H]2O[C@@H]2OC[C@@H](O)[C@H](O)[C@H]2O)[C@@H](O)[C@H](O)[C@H]1O)[C@H]1CC[C@]2(C)[C@@H]1[C@H](O)CC1[C@@]3(C)CC[C@H](O[C@@H]4O[C@H](CO)[C@@H](O)[C@H](O)[C@H]4O[C@@H]4O[C@H](CO)[C@@H](O)[C@H](O)[C@H]4O)C(C)(C)C3CC[C@]12C (stereo not given in full)
inactive: Potency [1] | Potency [2] | activity change, negative = inhibition [3] 0.984% [at 11.6 µM] | activity change, negative = thiol reactive [4] 132% [at 11.5 µM] | activity, negative = inhibition [5] 0% [at 11.6 µM]

CCc1nn(CCO)c(CC)c1Oc1cc(C#N)cc(C#N)c1
inactive: Potency [1] | Potency [2] | Potency [3] | Potency [4] | Potency [5]

C=C(C(=O)O)C1CC(O)C2(C)CCCC(C)(O)C2C1 (stereo not given)
inactive: Potency [1] | Potency [2] | Potency [3] | Potency [5]
active: Potency [4] 11.9 µM

COc1ccc(C2C(C(=O)O)C(C(=O)O)C2c2ccc(OC)cc2O[C@@H]2O[C@H](CO)[C@@H](O)[C@H](O)[C@H]2O)c(O[C@@H]2O[C@H](CO)[C@@H](O)[C@H](O)[C@H]2O)c1 (stereo not given in full)
active: Potency [4] 2.81 µM
inactive: Potency [1] | Potency [2] | Potency [3] | Potency [5]

CC1OC(O[C@H]2CC[C@@]3(C)C(CC[C@]4(C)C3CC=C3C5CC(C)(C)CC[C@]5(C(=O)OC5OC(CO)C(OC6OCC(OC7OCC(O)C(O)C7O)C(O)C6O)C(O)C5O)CC[C@]34C)C2(C)C)C(O)C(O)C1OC1OC(CO)C(O)C(OC2OC(CO)C(O)C(O)C2O)C1O (stereo not given in full)
inactive: Potency [1] | Potency [2] | outcome [3] inactive [at 11.6 µM] | activity change, negative = thiol reactive [4] 250% [at 11.5 µM] | activity, negative = inhibition [5] 0.21% [at 11.6 µM]

CC(CC12CCCN1C(=O)C1CCCN1C2=O)OC(N)=O (stereo not given)
inactive: Potency [1] | Potency [2] | Potency [3] | Potency [4] | Potency [5]

CCC(C)C(=O)O[C@H]1[C@@H](O[C@H]2O[C@H](CO)[C@@H](O)[C@H](O)[C@H]2O)O[C@H](CO)[C@@H](O)[C@@H]1O (stereo not given in full)
inactive: Potency [1] | Potency [2] | Potency [3] | Potency [4] | Potency [5]

CCC(C)/C=C(C)/C=C/C(=O)C1CCC(O)C(C)(O)C1=O (stereo not given)
active: Potency [4] 23.8 µM
inactive: Potency [1] | Potency [2] | Potency [3] | Potency [5]

CCOC(=O)COc1ccc2c(c1)C[C@@H](NC[C@H](O)c1cccc(Cl)c1)CC2
inactive: Potency [1] | Potency [2] | Potency [3] | Potency [4] | Potency [5]

CC(=C\C(C)O)/C=C(\C)C(=O)CC1CC(CC(N)=O)CC(=O)O1 (stereo not given)
inactive: Potency [1] | Potency [2] | Potency [3] | Potency [4] | Potency [5]

C/C(=C/CO)CC[C@H]1[C@]2(C)C[C@H](O)CC(C)(C)[C@H]2CC[C@]1(C)O
inactive: Potency [1] | Potency [2] | Potency [3] | Potency [4] | Potency [5]

C=C1CC[C@H]2[C@@](C)(CCC(O)[C@@]2(C)CO)[C@@H]1/C=C/C(=C\C(=O)O)C(=O)O (stereo not given in full)
active: Potency [4] 5.21 µM
inactive: Potency [1] | Potency [2] | Potency [3] | Potency [5]

CC(C)CC(=O)O[C@@H]1O[C@H](CO)[C@@H](O[C@H]2O[C@H](C)[C@@H](N[C@H]3C=C(CO)[C@@H](O[C@H]4O[C@H](CO)[C@@H](O[C@H]5O[C@H](CO)[C@@H](O[C@H]6O[C@H](CO)[C@@H](O)[C@H](O)[C@H]6O)[C@H](O)[C@H]5O)[C@H](O)[C@H]4O)[C@H](O)[C@H]3O)[C@H](O)[C@H]2O)[C@H](O)[C@H]1O
inactive: Potency [1] | Potency [2] | outcome [3] inactive [at 11.6 µM] | activity change, negative = thiol reactive [4] 7.36% [at 11.5 µM] | activity, negative = inhibition [5] 0.158% [at 11.6 µM]
